Results reported in PubChem BioAssay (NCI).
About 83,000 compounds went through this panel and 20% of them were active in at least one assay; those are over-represented in the sample as a whole.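 Note: values are percent growth. 100 is the growth of untreated cells, values between 100 and 0 indicate rising inhibition; between -100 and 0 indicates cell death.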 The source made the active and inactive calls. Rule for the calls: active = growth percent below 10; inactive = the rest.

Assays:
Experiment in all cases: NCI-60 one-dose screen, 48 h (100 = growth as untreated, 0 = no growth, -100 = all killed)
Details in all cases: 10 µM unless noted
HCT-15 colon = tested on: HCT-15 colon
HT29 colon = tested on: HT29 colon
SNB-75 CNS = tested on: SNB-75 CNS
SNB-19 CNS = tested on: SNB-19 CNS
U251 CNS = tested on: U251 CNS
SK-MEL-5 melanoma = tested on: SK-MEL-5 melanoma
UACC-62 melanoma = tested on: UACC-62 melanoma
LOX IMVI melanoma = tested on: LOX IMVI melanoma
SK-MEL-28 melanoma = tested on: SK-MEL-28 melanoma
SK-MEL-2 melanoma = tested on: SK-MEL-2 melanoma
EKVX NSCLC = tested on: EKVX NSCLC
SN12C renal = tested on: SN12C renal
UO-31 renal = tested on: UO-31 renal
TK-10 renal = tested on: TK-10 renal
ACHN renal = tested on: ACHN renal
CAKI-1 renal = tested on: CAKI-1 renal
A498 renal = tested on: A498 renal
CCRF-CEM leukemia = tested on: CCRF-CEM leukemia
MOLT-4 leukemia = tested on: MOLT-4 leukemia

Measured: growth

Cn1c(NCCc2ccc(O)c(O)c2)nc2c1c(=O)n(Cc1ccc(Br)cc1)c(=O)n2C
inactive: HCT-15 colon 42.7% | HT29 colon 96.8% | SNB-75 CNS 74.6% | SNB-19 CNS 79.8% | U251 CNS 82.8% | SK-MEL-5 melanoma 57.6% | UACC-62 melanoma 82% | LOX IMVI melanoma 87.9% | SK-MEL-28 melanoma 82.6% | SK-MEL-2 melanoma 89.8% | EKVX NSCLC 79.9% | SN12C renal 72.7% | UO-31 renal 30% | TK-10 renal 68.8% | ACHN renal 32.9% | CAKI-1 renal 74.7% | A498 renal 106% | CCRF-CEM leukemia 23% | MOLT-4 leukemia 29.3%

Cc1cc(C)nc(SC2=C(Nc3cccc(Cl)c3)C(=O)N(Cc3ccccc3)C2=O)n1
inactive: HCT-15 colon 59.9% [30 µM] | HT29 colon 53.6% [30 µM] | SNB-75 CNS 58.5% [30 µM] | SNB-19 CNS 94.4% [30 µM] | U251 CNS 78.5% [30 µM] | SK-MEL-5 melanoma 50.1% [30 µM] | UACC-62 melanoma 61.4% [30 µM] | LOX IMVI melanoma 67.6% [30 µM] | SK-MEL-28 melanoma 93.2% [30 µM] | SK-MEL-2 melanoma 75.9% [30 µM] | EKVX NSCLC 56% [30 µM] | SN12C renal 71.9% [30 µM] | UO-31 renal 34% [30 µM] | TK-10 renal 97.2% [30 µM] | ACHN renal 68.2% [30 µM] | CAKI-1 renal 66% [30 µM] | A498 renal 67.2% [30 µM] | CCRF-CEM leukemia 26.2% [30 µM]
active: MOLT-4 leukemia 7.17% [30 µM]

NS(=O)(=O)c1ccc(CN=C2NC(=O)S/C2=C\c2ccc(Br)cc2)cc1
inactive: HCT-15 colon 103% | HT29 colon 105% | SNB-75 CNS 89.1% | SNB-19 CNS 97.7% | U251 CNS 97.9% | SK-MEL-5 melanoma 99.2% | UACC-62 melanoma 93.3% | LOX IMVI melanoma 100% | SK-MEL-28 melanoma 100% | SK-MEL-2 melanoma 102% | EKVX NSCLC 103% | SN12C renal 97.1% | UO-31 renal 88.8% | TK-10 renal 108% | ACHN renal 102% | CAKI-1 renal 100% | A498 renal 102% | CCRF-CEM leukemia 95% | MOLT-4 leukemia 99.3%

CCN(CC)S(=O)(=O)c1ccc(OC)c(NC(=O)c2[nH]c(C)c3c2CCCCC3=O)c1
active: SNB-75 CNS 9.16% | SK-MEL-5 melanoma -21.8% | LOX IMVI melanoma 9.93%
inactive: HCT-15 colon 18.9% | HT29 colon 14.5% | SNB-19 CNS 45.2% | U251 CNS 43.6% | UACC-62 melanoma 16.2% | SK-MEL-28 melanoma 55.7% | SK-MEL-2 melanoma 55.3% | EKVX NSCLC 43.5% | SN12C renal 42% | UO-31 renal 14.4% | TK-10 renal 13.5% | ACHN renal 31.1% | CAKI-1 renal 15.1% | A498 renal 15.1% | CCRF-CEM leukemia 55.7% | MOLT-4 leukemia 64.9%

CCCc1cc(=O)n2c(C(=O)Nc3cccc(C(=O)OCC)c3)c(C(=O)Nc3ccc(F)cc3)sc2n1
inactive: HCT-15 colon 66.4% [30 µM] | HT29 colon 67.5% [30 µM] | SNB-75 CNS 25.6% [30 µM] | SNB-19 CNS 43.8% [30 µM] | U251 CNS 13.2% [30 µM] | SK-MEL-5 melanoma 66.6% [30 µM] | UACC-62 melanoma 104% [30 µM] | LOX IMVI melanoma 46.8% [30 µM] | SK-MEL-28 melanoma 88.3% [30 µM] | SK-MEL-2 melanoma 63.4% [30 µM] | EKVX NSCLC 92.8% [30 µM] | SN12C renal 28.8% [30 µM] | UO-31 renal 15.7% [30 µM] | TK-10 renal 45% [30 µM] | ACHN renal 38.9% [30 µM] | CAKI-1 renal 17.3% [30 µM] | CCRF-CEM leukemia 40.9% [30 µM] | MOLT-4 leukemia 127% [30 µM]
active: A498 renal 8.74% [30 µM]

Cc1cc(C)nc(SC2=C(Nc3cccc(Cl)c3C)C(=O)N(Cc3ccccc3)C2=O)n1
inactive: HCT-15 colon 51.6% [30 µM] | HT29 colon 30.2% [30 µM] | SNB-75 CNS 50.5% [30 µM] | SNB-19 CNS 71.9% [30 µM] | U251 CNS 49.4% [30 µM] | SK-MEL-5 melanoma 64.3% [30 µM] | UACC-62 melanoma 56.2% [30 µM] | LOX IMVI melanoma 59% [30 µM] | SK-MEL-28 melanoma 85.1% [30 µM] | SK-MEL-2 melanoma 69.6% [30 µM] | EKVX NSCLC 47.2% [30 µM] | SN12C renal 70.1% [30 µM] | UO-31 renal 14.7% [30 µM] | TK-10 renal 60.5% [30 µM] | ACHN renal 65.2% [30 µM] | CAKI-1 renal 60.8% [30 µM] | A498 renal 40.1% [30 µM] | CCRF-CEM leukemia 26.9% [30 µM]
active: MOLT-4 leukemia 4.41% [30 µM]

C=C1c2nc3ccccc3n2C=C(c2cccc(Cl)c2)N1Cc1ccc(OC)cc1
active: SK-MEL-5 melanoma -31.1% | EKVX NSCLC 8.8% | UO-31 renal 9.79% | CAKI-1 renal 3.02% | MOLT-4 leukemia 8.13%
inactive: HCT-15 colon 25.7% | HT29 colon 99.1% | SNB-75 CNS 16.5% | SNB-19 CNS 20.4% | U251 CNS 18.4% | UACC-62 melanoma 44.7% | LOX IMVI melanoma 37.2% | SK-MEL-28 melanoma 67.7% | SK-MEL-2 melanoma 28.2% | SN12C renal 37% | TK-10 renal 30.8% | ACHN renal 49.2% | A498 renal 91.7% | CCRF-CEM leukemia 47.2%
